Reference: the supplement of paper PMC3545927
This is one part of the list. The true hit rate is not given.

Biological target: furin, P09958
Assay: furin cleavage Z-score vs untreated control; higher = more cleavage, active = 3.5 or more, inactive = 1 or less, 8 variable residues between constant flanks
Method in brief: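 Read counts from sequencing released DNA gave abundance for each bead-bound 8-mer peptide–cDNA fusion cut by purified furin over 7.5, 15 or 30 min. The cleavage Z-score compares log counts with furin-free reactions after lowess adjustment and median absolute deviation scaling.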
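Also: purified furin at 1:10 enzyme:substrate in 50 mM HEPES pH 7.5.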

Chain of furin, P09958 (P09958 whole entry): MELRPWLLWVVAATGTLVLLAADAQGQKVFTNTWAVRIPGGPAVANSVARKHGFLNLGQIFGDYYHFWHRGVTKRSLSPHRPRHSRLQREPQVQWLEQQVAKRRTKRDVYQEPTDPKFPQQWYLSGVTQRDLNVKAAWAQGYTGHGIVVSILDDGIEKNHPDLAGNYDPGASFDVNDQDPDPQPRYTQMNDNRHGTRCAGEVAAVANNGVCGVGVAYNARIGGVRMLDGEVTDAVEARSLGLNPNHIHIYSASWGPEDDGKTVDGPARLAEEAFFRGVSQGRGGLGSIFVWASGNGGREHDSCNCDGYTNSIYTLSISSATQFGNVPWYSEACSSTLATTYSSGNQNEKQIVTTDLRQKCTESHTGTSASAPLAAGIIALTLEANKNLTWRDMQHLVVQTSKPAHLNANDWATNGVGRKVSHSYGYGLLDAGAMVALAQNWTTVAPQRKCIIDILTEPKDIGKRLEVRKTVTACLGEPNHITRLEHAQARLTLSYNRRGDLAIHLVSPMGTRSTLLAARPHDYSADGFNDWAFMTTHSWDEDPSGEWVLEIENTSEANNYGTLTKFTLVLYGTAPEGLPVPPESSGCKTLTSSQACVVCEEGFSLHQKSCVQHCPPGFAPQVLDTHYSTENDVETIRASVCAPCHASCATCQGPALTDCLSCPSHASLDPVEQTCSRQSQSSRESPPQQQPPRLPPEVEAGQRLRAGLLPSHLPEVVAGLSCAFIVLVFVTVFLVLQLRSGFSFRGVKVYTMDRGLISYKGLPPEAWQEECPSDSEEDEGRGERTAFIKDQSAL

Row | Sequence | furin cleavage Z-score (7.5 min) | furin cleavage Z-score (15 min) | furin cleavage Z-score (30 min)
1 | CAEVVTSTWRAGNASASA [HC2253] | 0.989 (inactive) | 0.48 (inactive) | 1.66
2 | CATTPASGSWAGNASASA [HC41] | -0.916 (inactive) | -1.61 (inactive) | -1.23 (inactive)
3 | CADDMEECSQAGNASASA [HC1811] | 0.222 (inactive) | -0.945 (inactive) | -0.707 (inactive)
4 | CARRRRQAERAGNASASA [FS-2793] | 10.1 (active) | 11.9 (active) | 8.27 (active)
5 | CARRRRKKARAGNASASA [FS-2790] | 1.33 | 1.06 | 0.0674 (inactive)
6 | CARRRRDATRAGNASASA [FS-1970] | 13.2 (active) | 14.6 (active) | 10 (active)
7 | CANAVAYYRGAGNASASA [HC867] | -0.298 (inactive) | 0.148 (inactive) | 1.73
8 | CARRRKSLKTAGNASASA [FS-2783] | 0.0718 (inactive) | 1.16 | 2.47
9 | CAGPVRLKKKAGNASASA [FS-1527] | -0.8 (inactive) | -1.68 (inactive) | -0.907 (inactive)
10 | CARVRKSLKKAGNASASA [FS-2534] | 0.916 (inactive) | 3.69 (active) | 5.83 (active)
11 | CARVRKSKGKAGNASASA [FS-1802] | 0.157 (inactive) | -1.05 (inactive) | 0.116 (inactive)
12 | CARVRRNKRSAGNASASA [FS-1275] | 11.3 (active) | 10.9 (active) | 9.58 (active)
13 | CARVRRNAKKAGNASASA [FS-1978] | 6.72 (active) | 5.97 (active) | 7.62 (active)
14 | CAKRERNKRSAGNASASA [FS-1637] | 12.5 (active) | 14.4 (active) | 10.7 (active)
